{
  "source": "paper PMC11062922",
  "about": "(Nature Chemical Biology, 2023)",
  "parameters_in_all_cases": "species or system human, MV4-11 + K-562 + COLO205 + SK-N-BE2 + OVCAR-8",
  "key": {"[1]": {"test_system": "ACAD11", "details": "read-out: apparent Kd; compound concentrations: 100 nM and 1000 nM (sheet 'Samples'), CATDS: 2.4414312635225699E-2; n = 1"}, "[2]": {"test_system": "NQO2", "details": "read-out: apparent Kd; compound concentrations: 100 nM and 1000 nM (sheet 'Samples'), CATDS: 2.8699790095599101E-2; n = 1"}, "[3]": {"test_system": "PIK3CA", "details": "read-out: apparent Kd, compound concentrations: 100 nM and 1000 nM (sheet 'Samples'), n = 1"}, "[4]": {"test_system": "T1, DJA1", "T1 construct": "gene DNAJA1", "details": "read-out: apparent Kd, compound concentrations: 100 nM and 1000 nM (sheet 'Samples'), n = 1"}, "[5]": {"test_system": "NLK", "details": "read-out: apparent Kd; compound concentrations: 100 nM and 1000 nM (sheet 'Samples'), CATDS: 0.11088369265314001; n = 1"}, "[6]": {"test_system": "CDK6", "details": "read-out: apparent Kd, n = 1"}, "[7]": {"test_system": "JAK1", "details": "read-out: apparent Kd, n = 1"}, "[8]": {"test_system": "MAP4K1", "details": "read-out: apparent Kd, n = 1"}, "[9]": {"test_system": "STK26", "details": "read-out: apparent Kd, compound concentrations: 100 nM and 1000 nM (sheet 'Samples'), n = 1"}, "[10]": {"test_system": "PRKCB", "details": "read-out: apparent Kd, n = 1"}, "[11]": {"test_system": "CDC7", "details": "read-out: apparent Kd, compound concentrations: 100 nM and 1000 nM (sheet 'Samples'), n = 1"}, "[12]": {"test_system": "CDK5", "details": "read-out: apparent Kd, n = 1"}, "[13]": {"details": "compound concentrations:100 nM and 1000 nM (sheet 'Samples')"}},
  "note": "Where two headings read alike, the source gives them in different places.",
  "data": [
    {"smiles": "c1ccc(-c2n[nH]cc2Nc2ccnc3ccccc23)nc1", "note": "[GW694077X]", "values": [
      {"measurement": "potency estimated from few doses", "setting": "[1]", "result": 1600, "unit": "nM"},
      {"measurement": "potency estimated from few doses", "setting": "[2]", "result": 903, "unit": "nM"},
      {"measurement": "potency estimated from few doses", "setting": "[3]; CATDS: 4.8537913419409703E-2", "result": 212, "unit": "nM"}
    ]},
    {"smiles": "NS(=O)(=O)c1cccc(-c2ccc3c(NC(=O)C4CC4)n[nH]c3c2)c1", "note": "[SB-741905]", "values": [
      {"measurement": "potency estimated from few doses", "setting": "[4]; CATDS: 0.110749292558391", "result": 1780, "unit": "nM"},
      {"measurement": "potency estimated from few doses", "setting": "[5]", "result": 1780, "unit": "nM"},
      {"measurement": "potency estimated from few doses", "setting": "[3]; CATDS: 0.24789463028651901", "result": 301, "unit": "nM"}
    ]},
    {"smiles": "CN[C@H](C#Cc1c(F)ccc2c1/C(=C/c1[nH]ccc1OC)C(=O)N2)CO.Cl", "note": "[RO0283049-001]", "values": [
      {"measurement": "potency estimated from few doses", "setting": "[6]; compound concentrations: 100 nM and 1000 nM (sheet 'Samples'), CATDS: 1.9484263699736298E-2", "result": 2150, "unit": "nM"},
      {"measurement": "potency estimated from few doses", "setting": "[7]; compound concentrations: 100 nM and 1000 nM (sheet 'Samples'), CATDS: 9.7447783313560105E-2", "result": 49.7, "unit": "nM"},
      {"measurement": "potency estimated from few doses", "setting": "[8]; compound concentrations: 100 nM and 1000 nM (sheet 'Samples'), CATDS: 2.1208459408743999E-2", "result": 1460, "unit": "nM"}
    ]},
    {"smiles": "CN(C)c1ccc2c(c1)/C(=C/Nc1ccc(S(N)(=O)=O)cc1)C(=O)N2", "note": "[GW416469X]", "values": [
      {"measurement": "potency estimated from few doses", "setting": "[4]; CATDS: 7.6568205350202298E-2", "result": 1420, "unit": "nM"},
      {"measurement": "potency estimated from few doses", "setting": "[3]; CATDS: 0.16808925824439999", "result": 245, "unit": "nM"},
      {"measurement": "potency estimated from few doses", "setting": "[9]; CATDS: 7.4408225949633894E-2", "result": 1550, "unit": "nM"}
    ]},
    {"smiles": "Cc1occc1-c1nc(N)c(OC[C@@H](N)Cc2c[nH]c3ccccc23)cc1-c1cc2c(C)n[nH]c2cn1", "note": "[GSK1660450B]", "values": [
      {"measurement": "potency estimated from few doses", "setting": "[10]; [13]", "result": 126, "unit": "nM"}
    ]},
    {"smiles": "CNCC1CCn2c(c(C3=C(c4cn(C)c5ccccc45)C(=O)NC3=O)c3ccccc32)C1", "note": "(stereo not drawn) [RO0318676-000]", "values": [
      {"measurement": "potency estimated from few doses", "setting": "[10]; compound concentrations: 100 nM and 1000 nM (sheet 'Samples'), CATDS: 0.17130797334845299", "result": 28.9, "unit": "nM"}
    ]},
    {"smiles": "NS(=O)(=O)c1ccc(NC=C2C(=O)Nc3ccc4ncsc4c32)cc1", "note": "[GW589933X]", "values": [
      {"measurement": "potency estimated from few doses", "setting": "[11]; CATDS: 1.6133442669584601E-2", "result": 2200, "unit": "nM"},
      {"measurement": "potency estimated from few doses", "setting": "[12]; compound concentrations: 100 nM and 1000 nM (sheet 'Samples'), CATDS: 3.21718775388454E-2", "result": 288, "unit": "nM"},
      {"measurement": "potency estimated from few doses", "setting": "[6]; compound concentrations: 100 nM and 1000 nM (sheet 'Samples'), CATDS: 2.1682770776227499E-2", "result": 765, "unit": "nM"},
      {"measurement": "potency estimated from few doses", "setting": "[8]; compound concentrations: 100 nM and 1000 nM (sheet 'Samples'), CATDS: 1.8829734427402701E-2", "result": 1190, "unit": "nM"},
      {"measurement": "potency estimated from few doses", "setting": "[9]; CATDS: 5.6823828903644298E-2", "result": 94.3, "unit": "nM"}
    ]},
    {"smiles": "COc1cc[nH]c1/C=C1\\C(=O)Nc2ccc(F)c(C#C[C@@H](O)[C@@H](N)[C@@H](C)O)c21", "note": "[RO0283120-000]", "values": [
      {"measurement": "potency estimated from few doses", "setting": "[12]; [13]", "result": 1070, "unit": "nM"},
      {"measurement": "potency estimated from few doses", "setting": "[6]; [13]", "result": 1140, "unit": "nM"},
      {"measurement": "potency estimated from few doses", "setting": "[7]; [13]", "result": 468, "unit": "nM"},
      {"measurement": "potency estimated from few doses", "setting": "[8]; [13]", "result": 1060, "unit": "nM"}
    ]},
    {"smiles": "NS(=O)(=O)c1ccc(N/C=C2\\C(=O)Nc3ccc4ncsc4c32)cc1", "note": "[GW297361X]", "values": [
      {"measurement": "potency estimated from few doses", "setting": "[11]; CATDS: 3.3579769325783403E-2", "result": 1330, "unit": "nM"},
      {"measurement": "potency estimated from few doses", "setting": "[12]; compound concentrations: 100 nM and 1000 nM (sheet 'Samples'), CATDS: 4.1634678032953398E-2", "result": 772, "unit": "nM"},
      {"measurement": "potency estimated from few doses", "setting": "[6]; compound concentrations: 100 nM and 1000 nM (sheet 'Samples'), CATDS: 3.48419374837717E-2", "result": 1200, "unit": "nM"},
      {"measurement": "potency estimated from few doses", "setting": "[9]; CATDS: 3.6702057868443203E-2", "result": 1050, "unit": "nM"}
    ]}
  ]
}
